Data from the supplement of paper PMC9446081.
Among all 39,000 compounds or so, about 220 (0.56%) showed activity. This is one part of a sample in which actives are shown more often than they occur.

Each compound was assayed on Escherichia coli K-12 BW25113 (assay: relative growth (OD600 normalised to plate interquartile mean) (fraction); higher = less growth inhibition, active = 0.2 or less). Conditions: 50 µM; LB; incubation time: overnight (16-24 h).
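Further: Wild-type cells incubated without shaking, value is the mean of two biological replicates.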

SMILES | relative growth
Cc1nc2c(=O)n(C)c(=O)nc-2n(C)n1 | 0.0393 (active)
CCC(=O)CCCCC[C@@H]1NC(=O)[C@H]2CCCCN2C(=O)[C@H]([C@@H](C)CC)NC(=O)[C@H](Cc2cn(OC)c3ccccc23)NC1=O | 0.957 (inactive)
CC(=O)O[C@H]1C[C@H](O[C@H]2[C@@H](O)C[C@H](O[C@H]3[C@@H](O)C[C@H](O[C@H]4CC[C@@]5(C)[C@@H](CC[C@H]6[C@@H]5C[C@@H](O)[C@]5(C)[C@@H](C7=CC(=O)OC7)CC[C@]65O)C4)O[C@@H]3C)O[C@@H]2C)O[C@H](C)[C@H]1O[C@@H]1O[C@H](CO)[C@@H](O)[C@H](O)[C@H]1O | 0.986 (inactive)
CNc1ccc2oc(C[C@H]3O[C@@]4(CC[C@H]3C)O[C@H]([C@H](C)C(=O)c3ccc[nH]3)[C@H](C)C[C@H]4C)nc2c1C(=O)O | 0.962 (inactive)
CO[C@H]1[C@@H](O)C[C@@H](O[C@H]2[C@@H](O)C[C@@H](O[C@H]3[C@@H](O)C[C@@H](O[C@H]4CC[C@@]5(C)[C@@H](CC[C@H]6[C@@H]5C[C@@H](O)[C@@]5(C)[C@H](C7=CC(=O)OC7)CC[C@@]65O)C4)O[C@@H]3C)O[C@@H]2C)O[C@@H]1C | 1 (inactive)
NNc1ccn([C@H]2O[C@@H](CO)[C@@H](O)[C@@H]2O)c(=O)n1 | 0.394 (inactive)
CCCN1CC(CSC)CC2c3cccc4[nH]cc(c34)CC21.CS(=O)(=O)O (stereo unspecified) | 1.15 (inactive)
C[N+](C)(C)CCCl | 1 (inactive)
COP(=S)(OC)Oc1ccc(Sc2ccc(OP(=S)(OC)OC)cc2)cc1 | 0.986 (inactive)
Cn1ncnc2c(=O)n(C)c(=O)nc1-2 | 0.0341 (active)
CN1[C@@H]2CC[C@H]1C[C@H](O)C2 | 1 (inactive)
CC(=O)OCC1=C(C(=O)O)N2C(=O)[C@@H](NC(=O)CCC[C@@H](N)C(=O)O)[C@@H]2SC1 | 1.02 (inactive)
CCCCCCCCCCCCCCCC[N+](C)(C)C.[Br-] | 0.0522 (active)
C=C1[C@@H](C)[C@H]2[C@H](Cc3ccccc3)NC(=O)[C@]23[C@H](OC(C)=O)/C=C/[C@](C)(O)C(=O)[C@@H](C)C/C=C/[C@H]3[C@@H]1O | 0.976 (inactive)
CN1CC(=O)N(c2cccnc2)C[C@]12CCNC2 | 0.998 (inactive)
CN1C(=O)[C@@]23C[C@]4([C@@]56C[C@]78SS[C@](CO)(C(=O)N7[C@@H]5Nc5ccccc56)N(C)C8=O)c5ccccc5N[C@H]4N2C(=O)[C@@]1(CO)SS3 | 0.917 (inactive)
Cc1c(N)nc([C@H](CC(N)=O)NC[C@@H](N)C(N)=O)nc1C(=O)N[C@H](C(=O)N[C@@H](C)[C@H](O)[C@@H](C)C(=O)N[C@@H](C(=O)NCCc1nc(-c2nc(C(=O)NCCC[S+](C)C)cs2)cs1)[C@@H](C)O)[C@@H](O[C@H]1O[C@H](CO)[C@H](O)[C@@H](O)[C@H]1O[C@H]1O[C@H](CO)[C@@H](O)[C@H](OC(N)=O)[C@@H]1O)c1cnc[nH]1 | 0.0324 (active)
CC(C)=CCCC1(C)C=Cc2c(O)c3c(c(CC=C(C)C)c2O1)OC12C(=CC4CC1C(C)(C)OC2(CC=C(C)C(=O)O)C4=O)C3=O (stereo unspecified) | 1.01 (inactive)
C[CH2][Hg][S]c1ccccc1C(=O)[O-].[Na+] | 0.0484 (active)
COP(=S)(OC)Oc1cc(Cl)c(Cl)cc1Cl | 0.0496 (active)
CN1C(=O)[C@]23CC4=CC=C[C@H](O)[C@H]4N2C(=O)[C@@]1(CO)SS3 | 0.0665 (active)
[O-][n+]1ccccc1[S][Zn][S]c1cccc[n+]1[O-] | 0.0506 (active)
Cc1c(N)nc([C@H](CC(N)=O)NC[C@@H](N)C(N)=O)nc1C(=O)N[C@H](C(=O)N[C@@H](C)[C@H](O)[C@@H](C)C(=O)N[C@@H](C(=O)NCCc1nc(-c2nc(C(=O)NCCC[S+](C)C)cs2)cs1)[C@@H](C)O)[C@@H](O[C@H]1O[C@H](CO)[C@H](O)[C@@H](O)[C@H]1O[C@H]1O[C@H](CO)[C@@H](O)[C@H](OC(N)=O)[C@@H]1O)c1c[nH]cn1 | 0.0355 (active)
CC1OC(OC2CCC3(C=O)C4CCC5(C)C(C6=CC(=O)OC6)CCC5(O)C4CCC3(O)C2)C(O)C(O)C1O (stereo unspecified) | 1.15 (inactive)

SMILES | relative growth
CCCCOC(=O)c1ccccc1C(=O)OCCCC | 1.11 (inactive)
CCC(=O)CCCCC[C@@H]1NC(=O)[C@H]2CCCCN2C(=O)[C@H]([C@H](C)CC)NC(=O)[C@H](Cc2cn(OC)c3ccccc23)NC1=O | 1 (inactive)
CC(=O)OC1CCC2(C)C(CCC3C2CCC2(C)C(C4=CC(=O)OC4)C(OC(C)=O)CC32O)C1 (stereo unspecified) | 1.01 (inactive)
CCOP(=S)(OCC)Oc1nc(Cl)c(Cl)cc1Cl | 1.06 (inactive)
CC1OC(OC2C=C3CCC4C(CCC5(C)C(c6ccc(=O)oc6)CCC45O)C3(C)CC2)C(O)C(O)C1O (stereo unspecified) | 0.977 (inactive)
CC(=O)Oc1ccc(Cl)c2cccnc12 | 0.0572 (active)
C[C@@H]1O[C@@H](O[C@H]2CC[C@]3(C=O)[C@H]4CC[C@]5(C)[C@@H](C6=CC(=O)OC6)CC[C@]5(O)[C@@H]4CC[C@]3(O)C2)[C@H](O)[C@H](O)[C@H]1O | 1 (inactive)
COP(=O)(OC)C(O)C(Cl)(Cl)Cl (stereo unspecified) | 0.874 (inactive)
NC(=O)c1ccc(N)nc1 | 0.986 (inactive)
N#Cc1cccnc1 | 1.01 (inactive)
NC(=O)c1cn([C@H]2O[C@@H](CO)[C@H](O)[C@@H]2O)c2ncnc(N)c12 | 0.892 (inactive)
c1cnc2[nH]cc(CN3CCNCC3)c2c1 | 0.977 (inactive)
CO[C@H]1C[C@H](O[C@H]2CC[C@]3(C=O)[C@H]4CC[C@]5(C)[C@@H](C6=CC(=O)OC6)CC[C@]5(O)[C@@H]4CC[C@]3(O)C2)O[C@H](C)[C@H]1O | 0.98 (inactive)
C=C(C)[C@H]1CN[C@H](C(=O)O)[C@H]1CC(=O)O | 0.978 (inactive)
O=S(=O)(O)O.Oc1cccc2cccnc12 | 0.0986 (active)
CCn1nc(-c2cccnc2)nc2c(=O)n(C)c(=O)nc1-2 | 0.846 (inactive)
C[C@]12C(=O)OC(=O)[C@]1(C)[C@H]1CC[C@H]2O1 | 0.97 (inactive)
CC1=C[C@H]2O[C@@H]3[C@H](O)[C@@H](O[C@H]4O[C@H](CO)[C@@H](O)[C@H](O)[C@H]4O)[C@](C)([C@@]2(CO)CC1)[C@]31CO1 | 0.947 (inactive)
CC12CCC3C(CCC4(O)CC(O)CCC34C=O)C1(O)CCC2C1=CC(=O)OC1 (stereo unspecified) | 0.972 (inactive)
CCn1cc(C(=O)[O-])c(=O)c2cc3c(cc21)OCO3.[K+] | 0.0482 (active)
CCCCCCCCCC(=O)O[C@@H]1[C@@H](C)[C@]2(O)[C@@H](C=C(CO)C[C@]3(O)C(=O)C(C)=C[C@@H]23)[C@@H]2C(C)(C)[C@@]12OC(=O)CCCCCCCCC | 1.03 (inactive)
O=C([O-])Cc1ccccc1.[Na+] | 0.934 (inactive)
COc1cccc2c1C(=O)c1c(O)c3c(c(O)c1C2=O)C[C@@](O)(C(=O)CO)C[C@@H]3O[C@H]1C[C@H](N2CCO[C@H](OC)C2)[C@H](O)[C@H](C)O1 | 0.933 (inactive)
CC(C)(O)/C=C/C(=O)[C@](C)(O)[C@H]1[C@H](O)C[C@@]2(C)[C@H]3CC=C4[C@@H](CC(=O)C(=O)C4(C)C)[C@]3(C)C(=O)C[C@]12C | 0.979 (inactive)

SMILES | relative growth
Oc1ccc(Cl)cc1Cc1cc(Cl)ccc1O | 0.398 (inactive)
O=C1CCCC2C3CCCN4CCCC(CN12)C34 (stereo unspecified) | 1.05 (inactive)
CC12CCC3C(CCC4CC(=O)CCC43C)C1CCC2=O (stereo not drawn) ["5alpha-ANDROSTAN-3,17-DIONE"] | 0.862 (inactive)
CC1OC(OC2CC(O)C3(CO)C4C(O)CC5(C)C(C6=CC(=O)OC6)CCC5(O)C4CCC3(O)C2)C(O)C(O)C1O.O.O.O.O.O.O.O.O (stereo unspecified) | 1.01 (inactive)
COc1cc2c(cc1OC)C13CCN4CC5=CCOC6CC(=O)N2C1C6C5CC43 (stereo unspecified) | 1.05 (inactive)
CCn1cnc2c(Nc3cccc(Cl)c3)nc(N[C@@H]3CCCC[C@@H]3N)nc21 | 0.943 (inactive)
Cc1cc(O)c2c(=O)c3c(O)cc(O)c4c5c(O)cc(O)c6c(=O)c7c(O)cc(C)c8c1c2c(c34)c(c78)c65 | 1.61 (inactive)
CCCCCCCCCCCCCCCC[n+]1ccccc1.[Cl-] | 0.0713 (active)
CC12CCC3c4ccc(OC(=O)N(CCCl)CCCl)cc4CCC3C1CCC2O (stereo unspecified) | 0.992 (inactive)
CCC(N)C(O)c1ccc(O)c(O)c1.Cl (stereo unspecified) | 0.99 (inactive)
CN1CCOC[C@]2(CCCNC2)C1 | 0.994 (inactive)
C[N+](C)(C)CCCCCCCCCC[N+](C)(C)C.[Br-].[Br-] | 1.05 (inactive)
Nc1ccc(Cl)cc1Cl | 1.02 (inactive)
O=C1N[C@@H]2C(=C[C@H](O)[C@@H](O)[C@H]2O)c2cc3c(c(O)c21)OCO3 | 0.913 (inactive)
CCCCCCCCCCCCCCCC[n+]1ccccc1 | 0.16 (active)
Oc1cc(Cl)ccc1Oc1ccc(Cl)cc1Cl | 0.0446 (active)
C=CCN1C(=O)NC(=O)/C(=C/c2ccco2)C1=O | 0.971 (inactive)
CC[C@@H](C)NC=C1C(=O)NC(=O)NC1=O | 1.01 (inactive)
Cc1nn[nH]n1 | 0.979 (inactive)
O=C1[O][SbH]23[O]C(=O)[C@H]([O]2)[C@H]2[O][SbH]4([O]C(=O)[C@H]([O]4)[C@H]1[O]3)[O]C2=O | 0.313 (inactive)
CCNC(=O)[C@H]1O[C@@H](n2cnc3c(N)ncnc32)[C@H](O)[C@@H]1O | 0.996 (inactive)
CC=C1CC(C)C(O)(CO)C(=O)OCC2=CCN3CCC(OC1=O)C23 (stereo unspecified) | 1.04 (inactive)
CC(C)C[C@@H]1C(=O)N2CCC[C@@H]2[C@]2(O)O[C@@](NC(=O)[C@@H]3C=C4c5cccc6[nH]cc(c56)C[C@@H]4N(C)C3)(C(C)C)C(=O)N12 | 1.04 (inactive)
